Assay outcomes: PubChem BioAssay, The Scripps Research Institute Molecular Screening Center
Sampled rows, rich in hits. Any-hit rate of the full collection: about 3.4%.
MITF inh: human MITF inhibition, primary screen. 0.91% of 650,000 active. inhibition, % at 2.6 µM. AlphaScreen MITF homodimerization, bead proximity signal; in the data active = inhibition above about 50%;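 note: 0% = vehicle wells with protein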
GPR151 activ: human GPR151 activation; 1% of 650,000 active; activation, % at 11.2 µM; AID 1508602; Q8TDV0; PathHunter beta-arrestin GPR151 cells, luminescence; in the data active = activation above about 4.9%;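 note: 0% = median of compound wells and 100% = cells with positive control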
Target sequence (Q8TDV0 whole entry, looked up): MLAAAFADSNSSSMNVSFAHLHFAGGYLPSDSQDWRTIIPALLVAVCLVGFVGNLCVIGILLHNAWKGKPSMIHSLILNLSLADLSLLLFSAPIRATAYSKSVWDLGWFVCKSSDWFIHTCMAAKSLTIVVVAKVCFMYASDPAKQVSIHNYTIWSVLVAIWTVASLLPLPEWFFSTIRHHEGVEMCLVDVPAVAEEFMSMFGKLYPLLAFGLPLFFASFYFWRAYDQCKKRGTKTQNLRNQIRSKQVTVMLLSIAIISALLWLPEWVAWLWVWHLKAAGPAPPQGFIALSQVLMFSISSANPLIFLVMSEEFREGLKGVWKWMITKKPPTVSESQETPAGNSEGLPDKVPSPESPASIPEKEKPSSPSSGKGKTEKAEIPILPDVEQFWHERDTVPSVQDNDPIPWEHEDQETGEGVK
TEAD-YAP inh: TEAD-YAP interaction inhibition | inhibition, % at 9.12 µM | 1.4% of 640,000 active | AID 1259422 | HEK-TIYL cells, TEAD-Gal4/YAP UAS-luciferase luminescence; in the data active = inhibition above about 32%;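 note: 0% = median of test compound wells and 100% = reference inhibitor wells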
FBW7 activator: activators of human E3 ligase FBW7; Q969H0; AlphaScreen FBW7–phospho-cyclin E peptide binding, activator screen; normalized activity (activation), % at 26.1 µM; 0.13% of 650,000 active; in the data active = normalized activity above about 1.9%;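 note: purified mutant Fbw7 with reduced substrate affinity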
An asterisk follows results filed as active.

For FC(F)(F)c1cccc(CNc2nc(Nc3cnccn3)nc3c2ncn3-c2ccccc2)c1 the results were MITF inh -5, GPR151 activ -1, TEAD-YAP inh 6 and FBW7 activator 0.
For O=C1N[C@@H](CO)C(=O)N2CCN(Cc3ccccc3Cl)C[C@H]12 the results were MITF inh 14, GPR151 activ 0, TEAD-YAP inh -2 and FBW7 activator 0.
CC1CC(C)CN(c2ncnc3c2cnn3-c2ccccc2)C1 (stereo not drawn) was read as MITF inh 8, GPR151 activ 2, TEAD-YAP inh -56 and FBW7 activator 0.
For CCC(=O)Nc1ccc(-c2cc(-c3ccc(NC(=O)CC)cc3)nc(-c3ccccc3)n2)cc1 the results were MITF inh -13, GPR151 activ 4, TEAD-YAP inh -3 and FBW7 activator 0.
`COc1ccc(CCNc2ncnc3c2nc(Nc2ccc(N4CCOCC4)cc2)n3C(C)C)cc1` gave MITF inh 7, GPR151 activ 4, TEAD-YAP inh 79* and FBW7 activator 0.
`Cc1ccc(C(=O)N2CCN(c3ccc([N+](=O)[O-])c(NC(C)c4ccccc4)c3)CC2)cc1` (stereo not drawn) gave MITF inh 16, GPR151 activ 2, TEAD-YAP inh 3 and FBW7 activator 0.
Screening COc1ccc2nc(NC(=O)c3ccccc3NS(=O)(=O)c3ccc(C)cc3)sc2c1 returned MITF inh 15, GPR151 activ 0, TEAD-YAP inh 26 and FBW7 activator 1.
For Cc1ccc2c(c1)C1C=CCC1C(C(=O)O)N2 (stereo not drawn) the results were MITF inh 70*, GPR151 activ 0, TEAD-YAP inh -6 and FBW7 activator -2.
`Clc1ccc2nc(NCCN3CCOCC3)nc(-c3ccccc3)c2c1` gave MITF inh -4, GPR151 activ 0, TEAD-YAP inh 38* and FBW7 activator 0.
For COc1ccc2c(c1)[C@@H]1C=CC[C@@H]1[C@H](c1ccc(C(=O)O)cc1)N2 the results were MITF inh 24, GPR151 activ -1, TEAD-YAP inh -6 and FBW7 activator 0.
Screening CCOC(=O)c1[nH]c(C)c(C(=O)NCCN2CCCCCC2)c1C returned MITF inh -17, GPR151 activ 1, TEAD-YAP inh 5 and FBW7 activator 0.
For Cc1ccc(S(=O)(=O)NC(C)C(=O)Nc2ccc(C(F)(F)F)cc2)cc1 (stereo not drawn) the results were MITF inh -17, GPR151 activ 0, TEAD-YAP inh 7 and FBW7 activator 0.
Fc1ccccc1CN1CCCCCC1 was read as MITF inh 16, GPR151 activ 0, TEAD-YAP inh 1 and FBW7 activator 0.
For COc1ccc(OC)c(Cn2c(O)c(/C=C3\C=CC=N3)c(=O)[nH]c2=O)c1 the results were MITF inh 6, GPR151 activ 2, TEAD-YAP inh 40* and FBW7 activator 0.
For NC(=O)c1ccc(-c2nc(NC3CC3)c3ncn(-c4ccccc4)c3n2)cc1 the results were MITF inh 23, GPR151 activ -3, TEAD-YAP inh 36* and FBW7 activator 0.
Screening CCOc1cccc(/C=N/NC(=S)Nc2ccccc2[N+](=O)[O-])c1O returned MITF inh 12, GPR151 activ 3, TEAD-YAP inh 71* and FBW7 activator 0.
Screening CCOc1ccc(NSc2ccccc2[N+](=O)[O-])cc1 returned MITF inh 22, GPR151 activ -1, TEAD-YAP inh 5 and FBW7 activator 0.
`N=S(=NS(=O)(=O)c1ccccc1)(c1ccccc1)c1ccccc1` gave MITF inh -11, GPR151 activ -1, TEAD-YAP inh 1 and FBW7 activator 0.
CCOC(=O)C(C#N)C(=O)c1ccc(F)c(F)c1 (stereo not drawn) was read as MITF inh -5, GPR151 activ -1, TEAD-YAP inh 0 and FBW7 activator 0.
Screening CC(=O)/C=C/c1c[nH]c2ccccc12 returned MITF inh -22, GPR151 activ -2, TEAD-YAP inh 6 and FBW7 activator 0.
For COc1ccc(CC(=O)Nc2cc(Nc3ccccc3C(N)=O)c(C(F)(F)F)cn2)cc1 the results were MITF inh -2, GPR151 activ -2, TEAD-YAP inh 98* and FBW7 activator 0.
`COc1ccccc1-c1c(C(F)(F)F)oc2cc(OC(=O)C(C)C)ccc2c1=O` gave MITF inh 12, GPR151 activ 0, TEAD-YAP inh 7 and FBW7 activator 0.
For O=C(Nc1nc(-c2cccs2)cs1)c1ccncc1 the results were MITF inh 12, GPR151 activ -1, TEAD-YAP inh 35* and FBW7 activator 0.
`CCOC(=O)c1csc(Nc2nc(C(F)(F)F)cc(=O)[nH]2)n1` gave MITF inh 2, GPR151 activ 0, TEAD-YAP inh -2 and FBW7 activator 0.
Screening Cc1ccc(/C=C2/SC(=S)N(CCCCCC(=O)O)C2=O)o1 returned MITF inh 40, GPR151 activ 2, TEAD-YAP inh 39* and FBW7 activator 0.
CN=c1nc(-c2ccccc2)n(-c2ccccc2)s1 was read as MITF inh 2, GPR151 activ 0, TEAD-YAP inh -7 and FBW7 activator 0.
Screening Cc1cc([N+](=O)[O-])cc2c1NC(=O)C2(c1c(C)n(C)n(-c2ccccc2)c1=O)c1c(C)n(C)n(-c2ccccc2)c1=O returned MITF inh 8, GPR151 activ 1, TEAD-YAP inh 5 and FBW7 activator 0.
Nc1ccc(C(=O)Nc2ccc(N)cc2N)cc1 was read as MITF inh 4, GPR151 activ 4, TEAD-YAP inh 9 and FBW7 activator 0.
O=C(Nc1nc(-c2ccccn2)cs1)c1ccc(Oc2ccccc2)cc1 was read as MITF inh 0, GPR151 activ -1, TEAD-YAP inh 43* and FBW7 activator 0.
COc1ccc(C(=O)N2CCN(c3ccc([N+](=O)[O-])c(NCCc4ccc(OC)c(OC)c4)c3)CC2)cc1Cl was read as MITF inh -1, GPR151 activ -2, TEAD-YAP inh 59* and FBW7 activator 0.
Screening Cc1ncn(-c2ccc(Nc3nccc(-c4ccc(N5CCCC(O)C5)c(C#N)c4)n3)cc2)n1 (stereo not drawn) returned MITF inh -6, GPR151 activ 2, TEAD-YAP inh 35* and FBW7 activator 0.
Screening COc1ccc(/C=C2\N=C(c3ccc(Br)cc3)OC2=O)cc1OC returned MITF inh 3, GPR151 activ -1, TEAD-YAP inh 8 and FBW7 activator 0.
CC(C)c1ccc(NC(=O)c2ccc(F)c(S(=O)(=O)NC3CCCCCC3)c2)cc1 was read as MITF inh -3, GPR151 activ 1, TEAD-YAP inh 11 and FBW7 activator 0.
Screening COc1ccc(C2C3=C(Nc4[nH]c(=O)[nH]c(=O)c42)c2ccccc2C3=O)cc1 (stereo not drawn) returned MITF inh 21, GPR151 activ -2, TEAD-YAP inh 56* and FBW7 activator 0.
For CCN1C(=O)C2C(c3ccc(O)c(OC)c3)NC(C)(C(=O)OC)C2C1=O (stereo not drawn) the results were MITF inh 2, GPR151 activ 3, TEAD-YAP inh 45* and FBW7 activator 0.
CCOC(=O)COc1ccc2c(C)c(-c3ccc(OC)c(OC)c3)c(=O)oc2c1 was read as MITF inh -15, GPR151 activ 1, TEAD-YAP inh 6 and FBW7 activator 2.0*.
